Key:
[1] = biological target: T1, Inhibitor of nuclear factor kappa-B kinase subunit epsilon (Homo sapiens) (UniProt Q14164); conditions: at 1 µM;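 note: reported values are averaged percent inhibition figures against human IKKε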
T1 sequence (whole entry): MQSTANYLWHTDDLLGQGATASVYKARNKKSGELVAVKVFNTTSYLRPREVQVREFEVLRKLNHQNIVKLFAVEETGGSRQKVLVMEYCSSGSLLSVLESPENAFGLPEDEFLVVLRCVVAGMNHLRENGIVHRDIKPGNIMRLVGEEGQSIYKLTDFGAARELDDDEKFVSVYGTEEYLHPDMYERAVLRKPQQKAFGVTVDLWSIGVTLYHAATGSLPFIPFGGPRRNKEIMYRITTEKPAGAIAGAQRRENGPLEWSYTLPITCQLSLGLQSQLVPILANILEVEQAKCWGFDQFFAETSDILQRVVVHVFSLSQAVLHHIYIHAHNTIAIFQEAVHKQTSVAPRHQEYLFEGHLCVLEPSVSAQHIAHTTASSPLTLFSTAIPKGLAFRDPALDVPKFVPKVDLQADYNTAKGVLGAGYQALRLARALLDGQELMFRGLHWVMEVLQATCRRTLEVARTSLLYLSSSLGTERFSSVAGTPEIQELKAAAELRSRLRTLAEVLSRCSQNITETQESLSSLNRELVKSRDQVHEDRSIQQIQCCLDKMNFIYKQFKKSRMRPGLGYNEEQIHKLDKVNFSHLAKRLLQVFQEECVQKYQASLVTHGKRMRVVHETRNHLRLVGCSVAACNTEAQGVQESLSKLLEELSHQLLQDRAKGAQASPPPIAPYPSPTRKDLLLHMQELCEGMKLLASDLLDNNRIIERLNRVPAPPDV

[2] = biological target: T2, Serine/threonine-protein kinase Nek1 (Homo sapiens) (UniProt Q96PY6); conditions: at 0.1 µM
T2 sequence (whole entry): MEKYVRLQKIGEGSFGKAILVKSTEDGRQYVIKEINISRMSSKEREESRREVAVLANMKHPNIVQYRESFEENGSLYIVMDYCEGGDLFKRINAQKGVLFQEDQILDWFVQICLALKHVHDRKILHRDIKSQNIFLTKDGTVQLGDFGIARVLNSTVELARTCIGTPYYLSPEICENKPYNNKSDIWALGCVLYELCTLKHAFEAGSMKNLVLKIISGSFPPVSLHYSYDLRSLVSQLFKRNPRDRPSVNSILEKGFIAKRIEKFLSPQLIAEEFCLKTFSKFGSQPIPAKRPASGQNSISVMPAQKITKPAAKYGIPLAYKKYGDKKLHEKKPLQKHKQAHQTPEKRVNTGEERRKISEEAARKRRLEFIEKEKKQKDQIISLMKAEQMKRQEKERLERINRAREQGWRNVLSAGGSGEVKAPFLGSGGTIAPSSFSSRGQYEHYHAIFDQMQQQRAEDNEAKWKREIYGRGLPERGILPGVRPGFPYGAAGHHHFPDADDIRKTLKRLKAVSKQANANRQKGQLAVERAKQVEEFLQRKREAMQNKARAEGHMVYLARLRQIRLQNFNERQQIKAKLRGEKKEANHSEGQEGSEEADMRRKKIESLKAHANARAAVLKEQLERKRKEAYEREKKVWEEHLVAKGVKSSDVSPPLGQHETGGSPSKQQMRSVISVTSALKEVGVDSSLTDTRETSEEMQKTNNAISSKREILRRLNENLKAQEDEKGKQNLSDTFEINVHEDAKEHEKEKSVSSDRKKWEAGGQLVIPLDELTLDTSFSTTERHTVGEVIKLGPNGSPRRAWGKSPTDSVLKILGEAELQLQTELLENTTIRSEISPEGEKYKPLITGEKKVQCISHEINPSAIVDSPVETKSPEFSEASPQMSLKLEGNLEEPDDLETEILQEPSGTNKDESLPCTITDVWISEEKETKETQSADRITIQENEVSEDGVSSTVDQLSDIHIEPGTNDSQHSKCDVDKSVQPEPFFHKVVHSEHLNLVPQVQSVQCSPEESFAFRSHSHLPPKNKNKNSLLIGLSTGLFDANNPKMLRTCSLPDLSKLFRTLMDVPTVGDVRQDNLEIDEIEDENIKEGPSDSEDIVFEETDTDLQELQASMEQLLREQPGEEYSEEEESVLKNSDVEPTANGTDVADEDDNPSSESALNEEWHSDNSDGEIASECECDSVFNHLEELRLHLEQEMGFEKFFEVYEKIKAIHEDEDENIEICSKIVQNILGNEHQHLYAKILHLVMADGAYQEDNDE

[3] = biological target: T2, Serine/threonine-protein kinase Nek1 (Homo sapiens); conditions: at 1 µM
[4] = biological target: T3, Serine/threonine-protein kinase Nek2 (Homo sapiens) (UniProt P51955); conditions: at 0.1 µM
T3 sequence (whole entry): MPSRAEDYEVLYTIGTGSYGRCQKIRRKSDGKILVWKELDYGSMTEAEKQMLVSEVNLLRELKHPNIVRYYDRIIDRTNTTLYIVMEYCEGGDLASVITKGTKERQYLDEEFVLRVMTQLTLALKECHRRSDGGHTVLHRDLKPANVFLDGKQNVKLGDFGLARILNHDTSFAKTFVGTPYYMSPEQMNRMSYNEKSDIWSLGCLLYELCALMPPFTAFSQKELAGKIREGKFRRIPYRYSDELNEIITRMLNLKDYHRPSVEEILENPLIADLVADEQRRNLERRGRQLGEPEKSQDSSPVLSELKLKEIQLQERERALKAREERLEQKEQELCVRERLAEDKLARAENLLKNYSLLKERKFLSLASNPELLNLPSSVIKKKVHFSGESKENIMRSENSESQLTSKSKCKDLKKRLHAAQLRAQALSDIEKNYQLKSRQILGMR

[5] = biological target: T3, Serine/threonine-protein kinase Nek2 (Homo sapiens); conditions: at 1 µM
[6] = biological target: Serine/threonine-protein kinase Nek6 (Homo sapiens) (UniProt Q9HC98); conditions: at 0.1 µM
[7] = biological target: Serine/threonine-protein kinase Nek6 (Homo sapiens) (UniProt Q9HC98); conditions: at 1 µM
[8] = biological target: Serine/threonine-protein kinase Nek7 (Homo sapiens) (UniProt Q8TDX7); conditions: at 0.1 µM
[9] = biological target: Serine/threonine-protein kinase Nek7 (Homo sapiens) (UniProt Q8TDX7); conditions: at 1 µM
[10] = biological target: T4, Serine/threonine-protein kinase Nek9 (Homo sapiens) (UniProt Q8TD19); conditions: at 0.1 µM
T4 sequence (whole entry): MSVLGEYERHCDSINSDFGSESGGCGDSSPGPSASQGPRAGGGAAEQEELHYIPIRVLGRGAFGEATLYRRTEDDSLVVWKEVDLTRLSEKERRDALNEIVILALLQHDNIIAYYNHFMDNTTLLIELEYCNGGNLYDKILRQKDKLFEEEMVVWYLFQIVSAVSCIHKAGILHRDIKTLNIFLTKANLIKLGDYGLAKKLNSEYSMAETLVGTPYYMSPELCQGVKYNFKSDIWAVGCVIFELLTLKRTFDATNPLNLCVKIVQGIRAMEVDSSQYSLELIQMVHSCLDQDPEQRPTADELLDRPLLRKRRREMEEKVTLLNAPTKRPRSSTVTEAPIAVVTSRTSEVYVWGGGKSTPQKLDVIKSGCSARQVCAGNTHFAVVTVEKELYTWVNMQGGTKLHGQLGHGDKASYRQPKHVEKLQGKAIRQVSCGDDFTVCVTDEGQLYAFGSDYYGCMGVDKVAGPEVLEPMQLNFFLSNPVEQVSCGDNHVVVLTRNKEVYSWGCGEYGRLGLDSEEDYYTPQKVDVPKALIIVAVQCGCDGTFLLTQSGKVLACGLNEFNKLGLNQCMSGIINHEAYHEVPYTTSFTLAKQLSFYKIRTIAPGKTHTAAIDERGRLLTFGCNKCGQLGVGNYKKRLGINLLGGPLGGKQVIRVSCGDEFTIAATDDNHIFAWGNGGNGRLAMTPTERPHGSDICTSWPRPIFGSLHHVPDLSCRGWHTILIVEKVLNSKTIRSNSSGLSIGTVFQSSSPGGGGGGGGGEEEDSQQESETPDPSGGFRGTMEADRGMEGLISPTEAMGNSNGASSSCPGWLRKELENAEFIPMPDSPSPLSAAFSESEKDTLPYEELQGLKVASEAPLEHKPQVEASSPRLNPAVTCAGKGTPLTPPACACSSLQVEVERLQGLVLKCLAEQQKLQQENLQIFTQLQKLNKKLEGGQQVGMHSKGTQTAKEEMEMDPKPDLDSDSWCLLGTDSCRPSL

[11] = biological target: T4, Serine/threonine-protein kinase Nek9 (Homo sapiens); conditions: at 1 µM
[12] = biological target: Serine/threonine-protein kinase PLK1 (Homo sapiens) (UniProt P53350); conditions: at 0.1 µM
[13] = biological target: Serine/threonine-protein kinase PLK1 (Homo sapiens) (UniProt P53350); conditions: at 1 µM
[14] = biological target: T5, Dual specificity protein kinase TTK (Homo sapiens) (UniProt P33981); conditions: at 0.1 µM
T5 sequence (whole entry): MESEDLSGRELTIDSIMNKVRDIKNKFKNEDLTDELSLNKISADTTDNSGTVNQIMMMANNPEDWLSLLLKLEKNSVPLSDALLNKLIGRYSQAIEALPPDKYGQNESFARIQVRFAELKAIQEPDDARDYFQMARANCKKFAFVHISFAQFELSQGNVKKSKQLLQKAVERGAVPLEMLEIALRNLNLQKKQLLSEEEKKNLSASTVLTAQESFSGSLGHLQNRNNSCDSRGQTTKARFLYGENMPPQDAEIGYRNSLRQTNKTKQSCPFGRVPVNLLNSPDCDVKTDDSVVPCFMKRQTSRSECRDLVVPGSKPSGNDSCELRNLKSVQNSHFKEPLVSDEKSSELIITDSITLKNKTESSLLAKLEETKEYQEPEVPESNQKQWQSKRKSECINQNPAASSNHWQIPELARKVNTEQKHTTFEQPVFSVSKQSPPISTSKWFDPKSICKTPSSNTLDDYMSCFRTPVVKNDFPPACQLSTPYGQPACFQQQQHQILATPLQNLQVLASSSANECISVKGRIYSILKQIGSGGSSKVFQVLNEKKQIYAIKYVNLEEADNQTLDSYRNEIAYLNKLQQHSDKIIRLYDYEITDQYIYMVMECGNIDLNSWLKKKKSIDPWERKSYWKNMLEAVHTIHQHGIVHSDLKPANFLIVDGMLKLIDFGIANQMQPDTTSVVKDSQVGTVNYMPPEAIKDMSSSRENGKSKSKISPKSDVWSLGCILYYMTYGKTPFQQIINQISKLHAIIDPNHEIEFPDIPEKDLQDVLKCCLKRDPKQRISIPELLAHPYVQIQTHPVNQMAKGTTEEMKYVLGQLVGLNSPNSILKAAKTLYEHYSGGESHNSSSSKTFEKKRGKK

[15] = test system: T6, Receptor-type tyrosine-protein kinase FLT3 (Homo sapiens), P36888 [D835Y]; conditions: at 1 µM
T6 sequence (whole entry): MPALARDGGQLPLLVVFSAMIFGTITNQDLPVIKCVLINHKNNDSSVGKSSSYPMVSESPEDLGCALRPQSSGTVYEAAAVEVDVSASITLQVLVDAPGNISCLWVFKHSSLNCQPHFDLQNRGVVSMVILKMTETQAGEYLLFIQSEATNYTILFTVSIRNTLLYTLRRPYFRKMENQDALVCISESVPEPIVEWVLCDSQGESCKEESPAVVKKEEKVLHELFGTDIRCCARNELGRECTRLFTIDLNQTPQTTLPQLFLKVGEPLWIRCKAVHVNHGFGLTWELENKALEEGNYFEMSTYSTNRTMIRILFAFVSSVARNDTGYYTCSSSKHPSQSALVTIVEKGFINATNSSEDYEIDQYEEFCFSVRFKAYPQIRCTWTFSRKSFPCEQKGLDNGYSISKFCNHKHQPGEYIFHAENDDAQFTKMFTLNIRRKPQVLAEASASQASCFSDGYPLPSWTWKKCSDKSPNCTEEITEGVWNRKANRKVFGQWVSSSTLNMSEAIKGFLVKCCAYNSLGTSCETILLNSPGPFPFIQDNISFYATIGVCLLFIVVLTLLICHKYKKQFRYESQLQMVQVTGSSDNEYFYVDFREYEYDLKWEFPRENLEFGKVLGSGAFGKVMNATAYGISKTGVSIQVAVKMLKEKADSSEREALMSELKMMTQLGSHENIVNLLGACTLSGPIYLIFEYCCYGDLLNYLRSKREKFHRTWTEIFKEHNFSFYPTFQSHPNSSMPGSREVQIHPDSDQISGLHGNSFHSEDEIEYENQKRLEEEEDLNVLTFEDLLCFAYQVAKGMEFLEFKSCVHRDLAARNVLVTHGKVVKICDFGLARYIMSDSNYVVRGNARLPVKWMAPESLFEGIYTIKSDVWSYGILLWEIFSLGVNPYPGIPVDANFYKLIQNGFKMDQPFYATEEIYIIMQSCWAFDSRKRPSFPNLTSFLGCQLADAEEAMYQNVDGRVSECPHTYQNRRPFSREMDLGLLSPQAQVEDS

[16] = biological target: Vascular endothelial growth factor receptor 3 (Homo sapiens) (UniProt P35916); conditions: at 0.1 µM
[17] = biological target: Vascular endothelial growth factor receptor 3 (Homo sapiens) (UniProt P35916); conditions: at 1 µM
[18] = biological target: Macrophage colony-stimulating factor 1 receptor (Homo sapiens) (UniProt P07333); conditions: at 0.1 µM
[19] = biological target: Macrophage colony-stimulating factor 1 receptor (Homo sapiens) (UniProt P07333); conditions: at 1 µM
[20] = biological target: Tyrosine-protein kinase Fyn (Homo sapiens) (UniProt P06241); conditions: at 0.1 µM
Chain of Tyrosine-protein kinase Fyn (Homo sapiens) (P06241 2-537 limits assumed): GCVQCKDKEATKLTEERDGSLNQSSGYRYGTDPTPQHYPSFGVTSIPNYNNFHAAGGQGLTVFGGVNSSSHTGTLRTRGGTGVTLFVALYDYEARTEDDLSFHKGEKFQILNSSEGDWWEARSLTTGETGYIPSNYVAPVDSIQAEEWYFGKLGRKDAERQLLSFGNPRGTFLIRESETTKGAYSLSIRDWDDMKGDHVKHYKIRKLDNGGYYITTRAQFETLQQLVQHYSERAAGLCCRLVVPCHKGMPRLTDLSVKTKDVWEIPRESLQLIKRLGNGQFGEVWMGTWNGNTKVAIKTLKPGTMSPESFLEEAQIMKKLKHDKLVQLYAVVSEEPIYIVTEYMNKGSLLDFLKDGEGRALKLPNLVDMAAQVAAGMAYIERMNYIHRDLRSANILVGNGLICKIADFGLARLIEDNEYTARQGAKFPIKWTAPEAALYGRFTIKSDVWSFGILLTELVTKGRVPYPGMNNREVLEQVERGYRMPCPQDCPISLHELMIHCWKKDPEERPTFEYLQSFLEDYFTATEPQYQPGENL

Chain of Serine/threonine-protein kinase PLK1 (Homo sapiens) (P53350 whole entry): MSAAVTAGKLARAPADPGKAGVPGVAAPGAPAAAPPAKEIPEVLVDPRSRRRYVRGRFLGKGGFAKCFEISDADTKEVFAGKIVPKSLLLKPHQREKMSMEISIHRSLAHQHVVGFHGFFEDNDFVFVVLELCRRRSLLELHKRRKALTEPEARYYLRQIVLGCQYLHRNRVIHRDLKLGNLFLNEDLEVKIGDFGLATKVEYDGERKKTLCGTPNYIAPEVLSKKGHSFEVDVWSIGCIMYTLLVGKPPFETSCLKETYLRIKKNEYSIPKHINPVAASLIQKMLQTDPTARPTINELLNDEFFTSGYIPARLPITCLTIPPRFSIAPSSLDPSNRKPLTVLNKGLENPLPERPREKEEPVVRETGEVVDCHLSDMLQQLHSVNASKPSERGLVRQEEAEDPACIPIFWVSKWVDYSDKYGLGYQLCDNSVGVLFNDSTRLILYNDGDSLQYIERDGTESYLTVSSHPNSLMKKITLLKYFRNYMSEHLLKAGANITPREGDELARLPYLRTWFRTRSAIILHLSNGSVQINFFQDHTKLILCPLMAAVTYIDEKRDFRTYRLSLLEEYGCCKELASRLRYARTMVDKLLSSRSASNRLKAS
Chain of Serine/threonine-protein kinase Nek7 (Homo sapiens) (Q8TDX7 whole entry, looked up): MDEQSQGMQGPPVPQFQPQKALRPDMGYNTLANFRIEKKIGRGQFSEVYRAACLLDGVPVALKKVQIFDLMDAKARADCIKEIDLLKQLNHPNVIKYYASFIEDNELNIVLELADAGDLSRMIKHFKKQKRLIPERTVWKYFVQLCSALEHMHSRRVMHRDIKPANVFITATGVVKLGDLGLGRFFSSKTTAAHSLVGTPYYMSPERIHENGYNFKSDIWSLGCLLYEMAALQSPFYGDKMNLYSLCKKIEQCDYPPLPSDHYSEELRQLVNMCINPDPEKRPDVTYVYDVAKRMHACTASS
Chain of Serine/threonine-protein kinase Nek6 (Homo sapiens) (Q9HC98 whole entry): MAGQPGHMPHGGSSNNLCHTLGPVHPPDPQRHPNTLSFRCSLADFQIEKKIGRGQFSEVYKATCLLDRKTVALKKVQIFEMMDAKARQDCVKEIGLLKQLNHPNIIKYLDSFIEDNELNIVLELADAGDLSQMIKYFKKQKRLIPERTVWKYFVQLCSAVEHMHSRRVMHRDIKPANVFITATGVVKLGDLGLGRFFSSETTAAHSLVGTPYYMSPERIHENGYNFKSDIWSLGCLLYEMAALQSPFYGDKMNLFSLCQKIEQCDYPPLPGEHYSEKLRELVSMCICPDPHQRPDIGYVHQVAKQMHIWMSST
Chain of Macrophage colony-stimulating factor 1 receptor (Homo sapiens) (P07333 whole entry): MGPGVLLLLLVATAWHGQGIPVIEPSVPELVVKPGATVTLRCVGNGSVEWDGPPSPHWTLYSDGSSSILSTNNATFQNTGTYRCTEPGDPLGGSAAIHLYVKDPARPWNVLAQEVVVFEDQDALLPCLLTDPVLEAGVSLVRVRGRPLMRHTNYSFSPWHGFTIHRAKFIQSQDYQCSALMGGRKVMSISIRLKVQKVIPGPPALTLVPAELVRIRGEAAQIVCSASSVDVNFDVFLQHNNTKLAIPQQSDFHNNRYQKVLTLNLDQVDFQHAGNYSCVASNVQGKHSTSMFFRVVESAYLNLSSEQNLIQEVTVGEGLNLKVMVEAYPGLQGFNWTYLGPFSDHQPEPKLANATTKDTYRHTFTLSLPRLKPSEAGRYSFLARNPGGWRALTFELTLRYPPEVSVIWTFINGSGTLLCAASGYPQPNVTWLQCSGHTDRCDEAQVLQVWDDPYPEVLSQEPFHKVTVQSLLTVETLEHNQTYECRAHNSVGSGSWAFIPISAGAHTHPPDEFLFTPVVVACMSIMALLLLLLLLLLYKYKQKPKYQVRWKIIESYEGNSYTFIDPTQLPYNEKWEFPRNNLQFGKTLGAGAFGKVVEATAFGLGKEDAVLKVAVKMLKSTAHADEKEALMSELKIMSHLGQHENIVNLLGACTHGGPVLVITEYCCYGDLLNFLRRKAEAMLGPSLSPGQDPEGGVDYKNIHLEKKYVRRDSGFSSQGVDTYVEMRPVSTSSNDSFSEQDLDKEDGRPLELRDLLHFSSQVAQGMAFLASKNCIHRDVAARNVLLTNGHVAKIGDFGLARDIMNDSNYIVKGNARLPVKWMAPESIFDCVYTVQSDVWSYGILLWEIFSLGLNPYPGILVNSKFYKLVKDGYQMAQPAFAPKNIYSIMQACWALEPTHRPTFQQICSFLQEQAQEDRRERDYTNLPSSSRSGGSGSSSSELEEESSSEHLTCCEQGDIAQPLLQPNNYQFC
Chain of Vascular endothelial growth factor receptor 3 (Homo sapiens) (P35916 whole entry): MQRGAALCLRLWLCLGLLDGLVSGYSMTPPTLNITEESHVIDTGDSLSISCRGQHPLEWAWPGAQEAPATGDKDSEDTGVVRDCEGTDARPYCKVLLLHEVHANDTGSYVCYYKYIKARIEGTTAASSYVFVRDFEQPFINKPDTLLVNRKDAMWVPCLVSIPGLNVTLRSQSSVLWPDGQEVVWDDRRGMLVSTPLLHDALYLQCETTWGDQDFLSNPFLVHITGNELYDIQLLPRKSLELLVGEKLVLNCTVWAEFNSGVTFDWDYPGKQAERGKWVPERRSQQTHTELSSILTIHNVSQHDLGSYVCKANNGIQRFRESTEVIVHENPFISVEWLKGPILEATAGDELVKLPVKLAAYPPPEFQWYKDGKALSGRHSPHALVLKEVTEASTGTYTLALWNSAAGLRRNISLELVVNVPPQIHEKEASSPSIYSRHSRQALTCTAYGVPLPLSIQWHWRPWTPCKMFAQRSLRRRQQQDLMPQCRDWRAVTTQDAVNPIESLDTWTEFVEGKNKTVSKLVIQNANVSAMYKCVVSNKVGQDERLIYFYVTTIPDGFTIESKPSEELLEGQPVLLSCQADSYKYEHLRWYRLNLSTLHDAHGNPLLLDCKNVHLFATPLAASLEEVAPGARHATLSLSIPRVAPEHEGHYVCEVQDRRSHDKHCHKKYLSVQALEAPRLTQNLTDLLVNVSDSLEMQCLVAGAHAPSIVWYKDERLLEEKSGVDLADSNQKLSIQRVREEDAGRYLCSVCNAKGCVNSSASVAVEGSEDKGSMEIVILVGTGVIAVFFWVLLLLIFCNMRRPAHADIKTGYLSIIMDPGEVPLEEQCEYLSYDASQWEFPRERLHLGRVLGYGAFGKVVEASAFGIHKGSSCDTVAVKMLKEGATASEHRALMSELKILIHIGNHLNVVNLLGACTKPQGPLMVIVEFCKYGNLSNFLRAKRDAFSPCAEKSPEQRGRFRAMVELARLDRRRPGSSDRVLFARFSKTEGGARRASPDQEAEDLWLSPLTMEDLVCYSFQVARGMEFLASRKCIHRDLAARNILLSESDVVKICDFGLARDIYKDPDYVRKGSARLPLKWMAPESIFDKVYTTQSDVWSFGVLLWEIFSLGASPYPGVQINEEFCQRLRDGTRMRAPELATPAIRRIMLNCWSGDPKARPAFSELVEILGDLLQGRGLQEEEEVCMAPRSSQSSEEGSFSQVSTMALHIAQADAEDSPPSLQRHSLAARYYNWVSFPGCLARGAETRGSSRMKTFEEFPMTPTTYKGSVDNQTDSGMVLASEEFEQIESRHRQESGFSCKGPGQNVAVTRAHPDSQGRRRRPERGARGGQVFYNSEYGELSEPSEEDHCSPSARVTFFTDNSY

CNC(=O)c1cc(-c2ccc(F)cc2)cc(-c2ccc(S(=O)(=O)N3CCCC3)cc2)c1N
inhibition [1]: 3.73%
inhibition [2]: 1.09%
inhibition [3]: 2.25%
inhibition [4]: 4.19%
inhibition [5]: 2.55%
inhibition [6]: 3.41%
inhibition [7]: 2.7%
inhibition [8]: 3.41%
inhibition [9]: 7.48%
inhibition [10]: 5.37%
inhibition [11]: 7.69%
inhibition [12]: 2.97%
inhibition [13]: 3.38%
inhibition [14]: 4.67%
inhibition [15]: 5.93%
inhibition [16]: 0.74%
inhibition [17]: 2.49%
inhibition [18]: 0.47%
inhibition [19]: 1.28%
inhibition [20]: 1.22%

— ChEMBL document CHEMBL1961873, “Compounds: GSK PKIS; Assays: Nanosyn kinase panel” (2012)
